Most compounds without a hit are left out; they make up all but 11% or so of the library.
Tau fluor counter = counter-screen for tau fibril formation inhibitors; tau K18 P301L Alexa594 fluorescence, heparin fibrillization; Potency, µM (top dose mostly 57.7 µM), for inactives: top-dose activity change, negative = decrease; hit rate 0.93% among 280,000; also: potency is read from the fitted curve at half-maximal effect; nearly all actives have a fitted effect of over 55% in size
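Human K18 P301L tau (15 uM unlabeled plus 0.24 uM Alexa 594-labeled, final) in 100 mM sodium acetate pH 7 was mixed with compound and 20 uM heparin and incubated 6 hr at 37 C.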
G9a inh = blocks human histone lysine methyltransferase G9a; AID 504332; G9a H3K9 monomethylation, AlphaScreen, 2 h; Q96KQ7; Potency, µM (series often up to 102 µM), for inactives: at the highest dose activity, negative = inhibition, most hits filed as inhibitors; hit rate 8.8% among 350,000; also: potency is read from the fitted curve at half-maximal effect; nearly all actives have a fitted effect of over 75% in size
Target sequence (Q96KQ7 913-1193 limits assumed): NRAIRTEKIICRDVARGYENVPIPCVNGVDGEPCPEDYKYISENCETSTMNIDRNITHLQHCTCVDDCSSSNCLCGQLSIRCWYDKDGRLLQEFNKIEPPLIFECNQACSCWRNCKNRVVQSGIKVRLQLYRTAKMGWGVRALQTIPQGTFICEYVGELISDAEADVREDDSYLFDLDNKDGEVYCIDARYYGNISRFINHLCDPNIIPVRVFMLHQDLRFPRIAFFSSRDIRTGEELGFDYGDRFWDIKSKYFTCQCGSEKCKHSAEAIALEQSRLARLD
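Step 1: enzyme (final 20 nM) with compound, 15 min RT. Step 2: substrate peptide 500 nM and SAM 20 uM, 2 h RT. Step 3: anti-H3K9me1 antibody and AlphaScreen beads, 10 min, then plate read.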
Sfp PPTase inh = inhibitors of Bacillus subtilis Sfp phosphopantetheinyl transferase. Q9F4F7. Biochemical Sfp PPTase activity, qHTS. Potency, µM, for the others: largest response in the series, negative = inhibition, usual class: inhibitors. hit rate 3.5% among 310,000. AID 1490;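 also: the enzyme is Sfp with the accession as filed and its product quenches rhodamine fluorescence; potency is read from the fitted curve at half-maximal effect; 0% = enzyme reaction without inhibitor and -100% = no enzyme wells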
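Sfp 15 nM + cpd, 15 min RT; start w/ rhodamine-CoA 5 uM, BHQ-2-YbbR 12.5 uM (final); 50 mM Hepes pH 7.6, 10 mM MgCl2, 0.01% NP-40, 0.01% BSA; read 525/598 nm at 0 and 30 min.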
Coupling enz = coupling enzyme interference in Giardia aldolase counter-screen; coupling enzyme system counterscreen, AmpLite Red fluorescence; activity change, negative = inhibition, % at 58.2 µM, hits read low; hit rate 0.67% among 290,000; in the data active = activity change below about -30%
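First, compound is pin-transferred into glyceraldehyde-3-phosphate coupling-enzyme reagent at 57.5 uM final and held 10 min at RT. Next, substrate, coupling system and AmpLite Red are added. After 20 min RT, fluorescence (525/598 nm) is read.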
Tau FP inhib = inhibitors of human tau fibril formation; P10636; K18 P301L tau heparin fibrillization, Alexa594 FP, 6 h; Potency, µM (doses to about 57.7 µM), for the others: at the highest dose activity, negative = inhibition, actives largely listed as inhibitors; hit rate 0.39% among 280,000; AID 1468; also: potency is read from the fitted curve at half-maximal effect; nearly all actives have a fitted effect of over 55% in size
Target sequence (P10636 561-689 P618L limits assumed): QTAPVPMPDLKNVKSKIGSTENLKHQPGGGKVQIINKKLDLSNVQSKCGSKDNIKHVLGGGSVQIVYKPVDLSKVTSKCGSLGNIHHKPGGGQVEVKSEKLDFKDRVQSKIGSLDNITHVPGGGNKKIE
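Quantitative HTS format: compounds meet 15 uM recombinant K18 P301L tau and Alexa 594-tau tracer in 100 mM sodium acetate pH 7; 20 uM heparin triggers fibrillization at 37 C over 6 hr; FP gives the signal.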
Tau fibril ThT = tau fibrillization inhibition (ThT binding); recombinant tau K18 P301L (four-repeat tau fragment), heparin-induced fibrillization, ThT fluorescence; Potency, µM (top dose mostly 57.4 µM), for inactives: at the top dose activity, negative = inhibition, hits mostly inhibitors; hit rate 2.1% among 270,000; AID 1460; also: potency is read from the fitted curve at half-maximal effect; nearly all actives have a fitted effect of over 55% in size
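Tau K18 P301L fragment (15 uM unlabeled plus 0.24 uM Alexa 594-labeled) in 100 mM sodium acetate pH 7 with compound, fibrillization induced by 20 uM heparin for 6 hr at 37 C. Thioflavin T (30 uM) added, fluorescence read after 1 hr (ex 450, em 510 nm).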
The depositor's hits bear a star; ? = inconclusive; · = no result given; [ ] = another dose, or the depositor's remark. Unless noted, calls follow the shape of the dose curve; as a rule, active = well fitted curve in the direction sought with a large enough effect; inconclusive = small, poorly fitted or top-dose-only effect, or another doubt; inactive = no such curve, though single readings can be large; an effect the other way counts as inactive or inconclusive. Unless noted, % is scaled to controls: 0 for no effect and ±100 for the full control effect.

SMILES	Tau fluor counter	G9a inh	Sfp PPTase inh	Coupling enz	Tau FP inhib	Tau fibril ThT
COc1ccc(C2C(C(C)=O)=C(O)C(=O)N2C)c(OC)c1 (centres undefined)	-5%	45µM*	-9%	3	-11%	-12%
CCOc1ccc(S(=O)(=O)N2CCC(N3CCN(Cc4ccc(F)cc4)C(=O)C3=O)CC2)cc1	-2%	-1%[59 µM]	·	·	-1%	-3%
O=C(NCc1n[nH]c(=S)n1-c1ccc(Br)cc1)c1ccc(S(=O)(=O)N2CCCCC2)cc1	·	7.9µM*	-12%	2	·	·
Cc1ccc(OCCCN2CCOCC2)c([N+](=O)[O-])c1	-18%	7.1µM*	-16%	1	5%	-11%
CCN(CC)c1ccc(NC(=O)CSc2n[nH]c(-c3ccco3)n2)cc1	·	4.5µM*	·	·	·	·
CN1CCc2c(sc3c2C(=O)NC(c2ccc(OC(=O)c4ccc(C(C)(C)C)cc4)cc2)N3)C1 (centres undefined)	-19%	7.9µM*	·	·	-9%	?
Cc1ccc(NC(=O)CSc2nc(-c3cccs3)cc(C(F)(F)F)n2)cc1C	-15%	28%[59 µM]	·	·	?	?
NS(=O)(=O)c1ccc(N/N=C/c2ccccc2C(=O)O)c([N+](=O)[O-])c1	-6%	-31%	-2%	6	9%	?
S=c1[nH]ccn1-c1cccc(Cl)c1	5%	?	-2%	0	-1%	1%
CCCS(=O)(=O)c1nc(S(=O)(=O)c2ccc(C)cc2)c(N2CC(C)OC(C)C2)s1 (centres undefined)	·	50µM*	3%	·	·	·
CC1Cc2nc(SCC(=O)NC3CCCCC3)n(C)c(=O)c2S1 (centres undefined)	-6%	-26%[59 µM]	20µM*	0	-3%	?
CC1CCN(CC(=O)NCCc2ccc(F)cc2)CC1	-10%	13µM*	-24%	0	-4%	-8%
COc1ccc(OC)c(NC(=O)CN(C)CC(=O)Nc2ccccc2Br)c1	-1%	7.9µM*	?	2	3%	-2%
Clc1ccc(CNc2ccc(N3CCN(Cc4ccccc4)CC3)cc2)cc1	·	10µM*	2%	-6	·	·
CN1/C(=C/C2CC(=O)N(c3ccc([N+](=O)[O-])cc3)C2=O)C(C)(C)c2ccccc21 (centres undefined)	?	?	45µM*	3	-1%	14µM*
Cc1cc(OCCCCn2ccnc2)cc(C)c1Cl	-8%	8.9µM*	-8%	3	1%	-6%
Cc1ccc2cc(CN(Cc3ccccc3)Cc3nnnn3C3CCCC3)c(=O)[nH]c2c1	-19%	-7%[12.7 µM]	-2%	6	-6%	-13%
CCOC(=O)CSc1nc2cc3c(cc2c(=O)n1Cc1ccc(C(=O)NCCc2ccc(OC)c(OC)c2)cc1)OCO3	-17%	7%[59 µM]	·	·	1%	-3%
CC(O)/C=C/c1cccc[n+]1C (centres undefined)	-8%	10µM*	-21%	-5	-7%	?
C/C(=N/NC(=O)c1ccc(C)s1)c1ccncc1	·	-20%	-3%	2	·	·
CCCC(CCC)C(=O)Nc1cc(-c2cn3cccnc3n2)ccc1OC	-14%	5%[59 µM]	·	·	-3%	-7%
Cc1cc(C)n2nc(Sc3ncccc3[N+](=O)[O-])nc2n1	-11%	29%[59 µM]	17%	3	-9%	-7%
Cc1ccc2sc(N(CCCN(C)C)C(=O)c3ccc(S(=O)(=O)N4CCCCCC4)cc3)nc2c1C	·	50µM*	·	·	·	·
Cc1cc(O)c(/C=N/Nc2cccc(Cl)c2)c(=O)o1	-14%	2.2µM*	-15%	0	0%	-13%
COC(=O)C1CC23C=CCN4CCC5(c6ccccc6NC15C2C)C43 (centres undefined)	·	40µM*	4%	-1	·	·
SMILES	Tau fluor counter	G9a inh	Sfp PPTase inh	Coupling enz	Tau FP inhib	Tau fibril ThT
COc1ccc2[nH]c(=O)c(CN(CCc3ccccc3)Cc3nnnn3CC3CCCO3)cc2c1 (centres undefined)	-11%	8.9µM*	50µM*	-40*	-6%	?
CC(=O)C1=C(O)C(=O)N(CCCn2ccnc2)C1c1ccc(C)cc1 (centres undefined)	-8%	13%[2.33 µM]	0%	4	-5%	-15%
CCOCCCn1c(-c2ccc(Cl)cc2)n[nH]c1=S	-10%	1.8µM*	6%	2	-7%	-8%
CC(C)c1ccc(N(CC(=O)NCc2ccco2)C(=O)CCC(=O)Nc2ccccn2)cc1	·	25µM*	12%	0	·	·
C=C(C)CN(CC)c1nc(N)c2c(N)nc3c(c2c1C#N)CC(=O)N3C12CC3CC(CC(C3)C1)C2	-28%	13%	-12%	-2	-9%	?
C=C(C)CSc1nc2nc(C)c(Br)cc2[nH]1	-10%	7.1µM*	8%	-2	7%	-13%
O=C(Nc1cc(C(F)(F)F)ccc1Cl)c1noc2c1CCCCC2	-22%	43%[59 µM]	·	·	?	-6%
C=C(C)C1CC[C@]2(CO)CC[C@@]3(C)[C@H](CCC4[C@@]5(C)CCC(O)C(C)(C)C5CC[C@@]43C)C12 (some centres undefined)	-5%	·	10%	9	-6%	-2%
OCC1(CCOc2ccccc2)CCN(C2Cc3ccccc3C2)CC1	-5%	-5%	6%	2	4%	-12%
CN(C)c1nc(NCc2ccccc2)nc(N/N=C/c2ccc(Br)cc2)n1	-4%	2%	28%	0	-7%	6%
Cc1ccn2c(Nc3ccc4c(c3)OCCO4)c(-c3ccc(N(C)C)cc3)nc2c1	?	8.9µM*	·	·	?	?
Cc1ccc(S(=O)(=O)Nc2cccc(C(=O)N3CCN(c4ccccc4O)CC3)c2)cc1F	·	50µM*	·	·	·	·
O=C(NNC(=S)Nc1ccccc1)C1CC1	-4%	-5%	-8%	·	2%	-4%
O=C(CN1CCN(c2ccccc2F)CC1)c1c[nH]c2ccc(F)cc12	?	?	3%	3	-8%	-8%
O=C(O)CC/C(=N/NC(=O)c1cccs1)c1ccccc1	1%	2%[59 µM]	12%	2	0%	-10%
CN1CCN(C(=O)CSc2nc(-c3cccs3)ccc2C#N)CC1	-5%	40µM*	?	-1	-8%	-6%
CC(C(=O)Nc1sc2c(c1C#N)CCCCC2)N1C(=O)c2ccccc2C1=O (centres undefined)	12%	3.2µM*	?	-1	1%	14%
COc1ccccc1C(CC(=O)O)NS(=O)(=O)c1ccc2c(c1)N(C(C)=O)CC(C)O2 (centres undefined)	·	·	17%	·	·	·
CCc1cnc2c(c1SCc1ccccc1C)c(=O)n(C)c(=O)n2C	-10%	11%[59 µM]	·	·	?	-8%
O=C(Nc1nnc(-c2ccccn2)o1)c1cccc(Cl)c1	-3%	-6%	6%	-2	-8%	1%
COc1cc(NC(=O)c2nc(-c3ccc(Cl)cc3)n3c2CCCCC3)cc(OC)c1OC	-18%	?	·	·	9%	-3%
